LASV entry inh = blocks Lassa virus binding to or entry into cells. AID 540256. actives 1.2% (n = 300,000). Potency, µM (titrated, usually from 37.9 µM), usual class: inhibitors. Lassa virus pseudotype entry inhibition, cell reporter; calls by dose curve; tested in HEK293 cells; also: nearly all actives have a fitted effect of over 50% in size
FMDV inh = blocks foot and mouth disease virus; actives 1.2% (n = 410,000); Potency, µM (highest dose often 57.9 µM), hits mostly inhibitors; FMDV antiviral cell-based qHTS; calls by dose curve; tested in HEK293T cells; also: read-out not given here; nearly all actives have a fitted effect of over 45% in size
HCMV inh = human cytomegalovirus inhibition; HFF cells, HCMV-luciferase reporter, 72 h; hits give low values; activity change, negative = inhibition, % at 57.5 µM; actives 4.5% (n = 410,000); in the data active = activity change below about -60%; inconclusive = no clear call, values can overlap the other calls; inactive = above about -39%
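Two-dose cell screen: HFF monolayers treated with compounds and infected with luciferase-expressing HCMV at 1 PFU/cell, 72 h at 37C, then lysed for luciferase measurement.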
MARV entry inh = inhibitors of Marburg virus binding or cell entry; actives 1.8% (n = 300,000); Potency, µM (top dose mostly 37.8 µM), actives largely listed as inhibitors; Marburg virus pseudotyped entry inhibition, cell reporter; calls by dose curve; tested in HEK293 cells
Large screens that a line does not name were inactive. Rows were chosen to be rich in hits. Some 6.2% of all compounds tested hit in one or more screens of this group.

O=C(N(c1ccccc1)c1ccccc1)N(c1ccccc1)c1ccccc1	none (no result: LASV entry inh)
c1ccc(-c2ccc3sccc3n2)cc1	none (no result: LASV entry inh, MARV entry inh)
COC(=O)c1ccc(N2CCS(=O)(=O)CC2)cc1	none
COc1ccc2cc(CN(Cc3ccco3)Cc3nnnn3C3CCCCC3)c(=O)[nH]c2c1	LASV entry inh inconclusive, HCMV inh -84, MARV entry inh inconclusive
COc1ccccc1CN1CC[C@@]2(CCCN(S(=O)(=O)c3ccccc3)C2)C1	none (no result: LASV entry inh, HCMV inh, MARV entry inh)
N#Cc1cc(-c2ccc(Cl)cc2)cn(Cc2c(Cl)cccc2Cl)c1=O	HCMV inh -89
CN1c2ccccc2-c2nc(SCC(=O)Nc3ccccc3C(F)(F)F)ncc2S1(=O)=O	LASV entry inh inconclusive (no result: MARV entry inh)
O=[N+]([O-])c1cc(Cl)c(O)c(-[n+]2c(-c3ccccc3)cc(-c3ccccc3)cc2-c2ccccc2)c1	HCMV inh -75 (no result: LASV entry inh, MARV entry inh)
CC(C)(C)S(=O)N1Cc2ccc(CO)cc2[C@H]1CCO (stereo partly specified)	none (no result: LASV entry inh, MARV entry inh)
CCOc1ccccc1C(=O)NCc1ccc2c(c1)CCN2C(=O)c1ccccc1	LASV entry inh inconclusive, HCMV inh -78 (no result: MARV entry inh)
N#Cc1cccc(Cn2cc(C(F)(F)F)ccc2=O)c1	MARV entry inh inconclusive
COc1ccc(NC(=O)C(NC(=O)Cc2cccs2)c2ccc(C)cc2)cc1 (stereo unspecified)	none
CC(=O)Nc1cccc(C(=O)OCC(=O)NCc2ccc(F)cc2)c1	none
CCN(C[C@H]1N[C@@](CC)(C(=O)OC)[C@H]2C(=O)N(Cc3ccccc3)C(=O)[C@@H]12)C(=O)Nc1ccc(OC)cc1	none (no result: LASV entry inh, MARV entry inh)
CCCCN(Cc1cccs1)S(=O)(=O)c1ccc(-c2ccc(=O)[nH]n2)s1	HCMV inh -68
Cn1nc(C(C)(C)C)cc1C(=O)NCc1ccc(N2CCCC2=O)cc1	FMDV inh inconclusive, HCMV inh -100, MARV entry inh inconclusive
Clc1nc(NCCc2ccccc2)c2cn[nH]c2n1	LASV entry inh inconclusive, FMDV inh inconclusive, HCMV inh -61, MARV entry inh inconclusive
O=C(Nc1ccccc1)c1cc(C2COCCN2C(=O)c2cccs2)on1 (stereo unspecified)	HCMV inh -85 (no result: LASV entry inh, MARV entry inh)
CCN(CC)S(=O)(=O)c1ccc(C(=O)OCCN2C(=O)c3cccc4c(N5CCOCC5)ccc(c34)C2=O)cc1	FMDV inh inconclusive
O=C(NCC1CCN(Cc2ccc(F)cc2)CC1)C1CCCN(c2ncnc3c2nc2n3CCCCC2)C1 (stereo unspecified)	HCMV inh -61 (no result: LASV entry inh, MARV entry inh)
O=C(CCc1ccccc1)c1ccc2c(c1)OCCCO2	LASV entry inh inconclusive
O=S(=O)(NCC(c1ccco1)N1CCN(c2ccc(F)cc2)CC1)c1ccccc1 (stereo unspecified)	LASV entry inh inconclusive (no result: MARV entry inh)
CC1(C)CC(=O)/C(=C\c2cccc([N+](=O)[O-])c2)C(C)(C)N1	LASV entry inh inconclusive, FMDV inh inconclusive, HCMV inh -85.9, MARV entry inh inconclusive
CN(C(=O)CSc1nnc(-c2c[nH]c3ccccc23)n1C1CC1)C1CCS(=O)(=O)C1 (stereo unspecified)	none (no result: LASV entry inh, MARV entry inh)
CC(=O)c1cc(-c2ccccc2)n(CC(=O)Nc2ccc(C)cc2C)c1C	HCMV inh active (no result: MARV entry inh)
Cc1cc(C)c(NS(=O)(=O)c2ccccc2)c(C)c1NS(=O)(=O)c1ccccc1	LASV entry inh inconclusive, HCMV inh -72, MARV entry inh inconclusive
COc1cc2nc(CN3CCN(S(=O)(=O)c4ccccc4C(F)(F)F)CC3)[nH]c(=O)c2cc1OC	LASV entry inh inconclusive
O=[N+]([O-])c1ccc(C2=Nn3c(Cn4nnc5ccccc54)nnc3SC2)cc1	none
CCN(CC(=O)NCc1ccc(Cl)cc1)C(=O)CCOc1ccccc1C	none
COC[C@@H]1CCCN1c1ccc2c(c1)O[C@@H](COCc1ccccc1)CN([C@H](C)c1ccccc1)S2(=O)=O	HCMV inh -64.7 (no result: LASV entry inh, MARV entry inh)
CCN(CC(=O)NCc1cccs1)C(=O)CCOc1ccccc1C	HCMV inh -96.6
COc1ccc(/C=C2\SC(=S)N(CCCC(=O)Nc3ccc(O)cc3)C2=O)cc1	HCMV inh active (no result: LASV entry inh, MARV entry inh)
CC(C)(C)n1nnnc1CN(Cc1ccco1)Cc1cc2cc3c(cc2[nH]c1=O)OCO3	HCMV inh -65
COc1ccccc1NC(=S)N(CCCN1CCOCC1)Cc1cn(C)c2ccccc12	HCMV inh -93.9, MARV entry inh inconclusive
O=C(O)CCn1c(=O)c2ccccc2c2ccccc2c1=O	HCMV inh -101
CN1C(=O)C2(Oc3ccccc3C3CC(c4ccccc4)=NN32)c2ccccc21 (stereo unspecified)	MARV entry inh inconclusive (no result: HCMV inh)
COc1ccc(C)cc1-n1nnnc1SCC(=O)NC(=O)NCc1ccco1	none (no result: FMDV inh)
CCC(=O)N1CCc2cc(S(=O)(=O)N(CC)c3cccc(C)c3)ccc21	LASV entry inh inconclusive
COc1cc(N2CCC(O)CC2)ccc1Nc1nnc(Cl)c(Nc2ccccc2S(C)(=O)=O)n1	FMDV inh 20µM (no result: LASV entry inh, HCMV inh, MARV entry inh)

Screening data from PubChem.
